Bioassay records as filed in PubChem BioAssay.
This is a sample that favours compounds with a hit; in the whole collection about 7.5% have one here.
Rab9 promoter act – qHTS Assay for Rab9 Promoter Activators. Huh7 Rab9 promoter-luciferase reporter, luminescence, 24 h. Potency, µM (highest dose often 9.22 µM), most hits filed as activators. 2.8% of 320,000 active. AID 485297, 2010; note: nearly all actives have a fitted effect of over 60% in size
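Cells were plated at 1500 per well in reduced-serum medium with 10% FBS and left 2 h. Compound in DMSO was then added for 24 h at 37 °C. Reporter signal was read by luminescence after 10 min with luciferase detection reagent.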
NPC1 prom act – qHTS Assay for NPC1 Promoter Activators | 2.4% of 320,000 active | Potency, µM (top dose mostly 9.22 µM), most hits filed as activators | AID 485313, 2010 | Huh7 NPC1 promoter luciferase reporter, 24 h; note: nearly all actives have a fitted effect of over 60% in size
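Huh7 reporter cells (NPC1 promoter driving luciferase) are dosed with compound for 24 h at 37 °C, 5% CO2; luciferase detection reagent is then added and luminescence measured after 10 min at ambient temperature.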
SMN2 splice enh – qHTS Assay for Enhancers of SMN2 Splice Variant Expression; HEK293 SMN2-luciferase splicing reporter, luminescence, 30-36 h; Potency, µM (top dose mostly 46.1 µM), actives largely listed as activators; 2.8% of 210,000 active; AID 1458, 2008; note: nearly all actives have a fitted effect of over 55% in size
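qHTS luciferase splicing reporter: luminescence rises when SMN2 exon 7 is included in transfected HEK293 cells. Compound exposure lasted 30-36 h at 37C, with 4.5 mM final sodium butyrate as control, followed by a ONE-Glo read.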
Luc counter – Counterscreen for Luciferase (Kinase-Glo TM) Inhibition. Luciferin 4-monooxygenase (Photuris pensylvanica), Q27757. Kinase-Glo luciferase, ATP luminescence, 8 min. Potency, µM (doses to about 38.3 µM), hits mostly inhibitors. 0.28% of 200,000 active; note: nearly all actives have a fitted effect of over 60% in size
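Recombinant Kinase-Glo luciferase, 10 uM ATP (linear range), luciferin; imidazole pH 7.2 / KCl / MgCl2 / Tween / BSA buffer; 8 min RT; luminescence.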
FLuc counter – qHTS profiling assay for firefly luciferase inhibitor/activator using purifed enzyme and Km concentrations of substrates (counterscreen for miR-21 project) | AID 588342, 2011 | Luciferin 4-monooxygenase (Photinus pyralis), P08659 | Potency, µM (titrated, usually from 57.5 µM), hits mostly inhibitors | 6.9% of 360,000 active | purified FLuc, Km substrates, luminescence inhibition; note: nearly all actives have a fitted effect of over 55% in size
Target sequence (P08659 whole entry, looked up): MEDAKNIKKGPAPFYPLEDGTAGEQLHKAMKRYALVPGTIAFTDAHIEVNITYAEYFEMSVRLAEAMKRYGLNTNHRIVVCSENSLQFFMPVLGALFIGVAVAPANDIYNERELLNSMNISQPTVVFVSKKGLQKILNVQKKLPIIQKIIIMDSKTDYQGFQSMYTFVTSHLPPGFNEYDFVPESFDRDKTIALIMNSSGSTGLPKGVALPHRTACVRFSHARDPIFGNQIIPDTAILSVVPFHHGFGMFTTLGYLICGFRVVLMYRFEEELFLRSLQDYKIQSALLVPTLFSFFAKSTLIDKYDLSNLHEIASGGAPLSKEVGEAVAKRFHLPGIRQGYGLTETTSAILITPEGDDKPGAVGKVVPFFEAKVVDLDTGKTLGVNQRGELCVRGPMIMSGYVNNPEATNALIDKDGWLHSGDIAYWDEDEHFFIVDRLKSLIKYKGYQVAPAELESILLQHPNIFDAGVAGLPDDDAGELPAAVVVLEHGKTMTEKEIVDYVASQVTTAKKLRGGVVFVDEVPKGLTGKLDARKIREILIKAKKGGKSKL
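Purified P. pyralis luciferase, 10 nM final, with Km-level 10 uM D-luciferin and 10 uM ATP in 50 mM Tris acetate pH 7.5, 10 mM Mg acetate, 0.01% Tween-20, 0.05% BSA; 6-point qHTS titration about 60 µM downward; luminescence read.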
ELG1 genotoxic – qHTS screen for small molecules that induce genotoxicity in human embryonic kidney (HEK293T) cells expressing luciferase-tagged ELG1; 1.3% of 330,000 active; HEK293T ELG1-luciferase reporter, luminescence, 16 h; Potency, µM (doses to about 46 µM), hits mostly activators; note: nearly all actives have a fitted effect of over 60% in size
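Cells (2,000/well) expressing the ELG1-luciferase fusion are dosed by pin tool and kept 16 hr at 37 °C, 5% CO2. Signal comes from ONE-Glo luciferase reagent after 30 min at room temperature.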
Hits are given with their value; 0 = inactive; ? = inconclusive; - = no result shown; [ ] = another dose, or the depositor's remark. Calls come from the whole dose curve; as a rule, active = well fitted curve in the direction sought with a large enough effect; inconclusive = small, poorly fitted or top-dose-only effect, or another doubt; inactive = no such curve, though single readings can be large; an effect the other way counts as inactive or inconclusive.

SMILES | Rab9 promoter act | NPC1 prom act | SMN2 splice enh | Luc counter | FLuc counter | ELG1 genotoxic
CCN1CCN(CC(=O)Nc2nc3ccc(OC)cc3s2)CC1 | 0 | 0 | 0 | 0 | 0 | 0
COCCCNC(=O)c1c(NC(=O)c2nc(S(C)(=O)=O)ncc2Cl)sc2c1CCCC2 | - | - | 0 | - | 0 | -
CCCCn1c(N)c(NCc2ccccc2)c(=O)[nH]c1=O | 0 | 0 | 0 | 0 | 0 | 0
N#Cc1ccc(N=c2ssnc2Cl)cc1 | 0 | 0 | 0 | 0 | 15µM | 0
CCc1ccn2cc(-c3cc(-c4ccccc4)no3)nc2c1 | 0 | 0 | - | - | 0.067µM | ?
COc1ccc(-n2nc(C(=O)NCCc3ccc(OC)c(OC)c3)c3c4ccccc4n(C)c3c2=O)cc1 | - | - | 0 | - | 0 | -
C=C(C)CN=c1scc(C)n1/N=C/c1ccco1 | 0 | 0 | 0 | 0 | 0 | 0
CCOc1ccccc1NC(=O)Nc1ccc(Cl)cc1 | 0 | ? | 0 | 0 | 21µM | 0
COc1cc(CNC(=O)c2cccc(COc3ccc(Cl)cc3)c2)cc(OC)c1 | 0.224µM | 0.708µM | 2.51µM | 0 | 10.7µM | ?
O/N=C/c1ccc2cccc(O)c2n1 | 0 | 0 | - | - | ? | 0
CCn1c2ccccc2c2cc(NC(=O)COC(=O)c3cc(Cl)c(N)cc3OC)ccc21 | 0 | 0 | - | - | 0 | 0
O=C(Nc1ccccn1)c1sc2cc([N+](=O)[O-])ccc2c1Cl | 1.3µM | ? | - | - | ? | 0
O=C(CSc1ncn[nH]1)Nc1ccccc1-c1ccccc1 | 0 | 0 | 0 | 0 | 0 | 0
CCOc1ccccc1NC(=O)Nc1cccc(NC(C)=O)c1 | 0 | 0 | - | - | 0 | 0
O=C([O-])c1cc(-c2ccccc2)cc(-c2ccccc2)[n+]1Cc1ccccc1 | 0 | 0 | - | - | ? | 0
COc1ccc(NC(=O)/C=C/c2ccccc2)c([N+](=O)[O-])c1 | 3.16µM | ? | 10µM | 0 | ? | ?
COCc1nn2c(N)c(-c3ccccc3)cnc2c1-c1ccccc1 | 2.82µM | 2.82µM | - | - | 0.849µM | ?
Cc1cc(C(=O)CSc2ccc(F)cc2)cc(C)c1O | 0 | 0 | - | - | 19µM | ?
COCCNC(=O)COC(=O)c1cc(-c2ccc(OC)cc2)nc2ccccc12 | 0 | 0 | ? | 0 | 10.7µM | 0
CCOC(=O)CSc1ccc(-c2nc3ccccc3[nH]2)cn1 | 0 | 0 | - | 0 | 12µM | 0
COc1cc2c(cc1OC)C(c1ccc(-c3ccccc3Cl)o1)=NCC2 | 0 | 0 | 0 | 0 | 2.1µM | 0
O=C(Nc1ccc(Cl)c(Cl)c1)N1CCCCCC1 | 2.51µM | 2.82µM | - | - | 6.01µM | ?
CCOc1ccccc1NC(=O)c1ccc2c(=O)n3c(nc2c1)CCCCC3 | 0 | 0 | - | - | ? | 0
CCN(CC)S(=O)(=O)c1cccc(NC(=O)COc2ccc(Cl)cc2Br)c1 | 0 | 0 | 0 | 0 | 21µM | 0
O=C(O)c1cccc(NC(=S)NC(=O)c2ccc(-c3ccc(Cl)cc3)o2)c1 | ? | 0 | 0 | 0 | 15.1µM | 0
SMILES | Rab9 promoter act | NPC1 prom act | SMN2 splice enh | Luc counter | FLuc counter | ELG1 genotoxic
Cc1ccc2cc(COC(=O)C3CCCO3)c(=O)[nH]c2c1 (stereo not given) | 0 | 0 | 0 | 0 | ? | 0
CCCCC(=O)Nc1cccc(NC(=O)c2cccc(Br)c2)c1 | 0 | 0 | 0 | 0 | 0 | 0
COc1cccc(-c2cc(NCc3cccs3)ncn2)c1 | - | - | 8.9µM | 0 | - | -
O=C(Nc1csc(Cc2c(Cl)cccc2Cl)n1)NN1CCOCC1 | 0 | 0 | - | - | 0 | 0
Cc1ccc(NC(=O)c2cc(F)c(F)cc2Cl)nc1 | 0.89µM | 1.8µM | - | 0 | 8.5µM | ?
COc1cc(NC(=O)c2ccc3nsnc3c2)cc(OC)c1OC | 0 | 0 | - | - | 0 | 0
COc1ccc(-c2c(-c3cc(OC)cc(OC)c3)n(C)c3ccc(-c4ccc5[nH]ccc5c4)cc23)cc1 | 0 | 0 | - | - | 0 | 0
Cc1ccc(-c2cn3nc(N4CCCC(C(=O)NCc5ccccc5F)C4)sc3n2)cc1 (stereo not given) | - | - | - | - | 6.01µM | -
CCOC(=O)/C(C#N)=C/c1cc(C)n(-c2ccc(C)cc2)c1C | 1µM | 2.8µM | 0 | 0 | 2.4µM | 1.8µM
O=C(Nc1csc([N+](=O)[O-])c1)Nc1ccccc1Cl | 0 | 0 | - | - | 17µM | 0
Cc1ccc(S(=O)(=O)N(C)c2ccc(C(=O)Nc3ccccc3C(=O)N3CCOCC3)cc2)cc1 | 0 | 0 | - | - | 0 | 0
CC(=O)c1ccc(Oc2nc(C)nc3c2oc2ccccc23)cc1 | - | - | - | - | 0 | -
CC(OC(=O)Cc1ccsc1)C(=O)Nc1ccc(C(N)=O)cc1 (stereo not given) | 0 | 0 | - | - | - | 0
CC(C)c1ccc(C(=O)NC2=NCCS2)cc1 | 0.398µM | 0.562µM | 2µM | 0 | 1.9µM | 1.64µM
Nc1c(C(=O)Nc2ccccc2F)sc2nc(-c3ccco3)ccc12 | ? | ? | 0 | 0 | ? | ?
Cc1ccnc(NC(=O)c2ccc(Cl)c(NC(=O)c3ccccc3C)c2)c1 | 0 | 0 | - | - | 0 | 0
COc1ccc(/C=C/C(=O)Nc2cccc(F)c2)cc1 | - | - | 4µM | - | 0.85µM | -
COc1ccccc1-c1ccc2nnc(SC)n2n1 | 0 | 0 | - | - | 0 | ?
O=[N+]([O-])c1cnc2nc(-c3ccncc3)nn2c1O | 0 | 0 | 0 | 11.2µM | 21.3µM | 0
O=C(c1ccccc1)c1cc2ccc(O)cc2oc1=O | 0 | 0 | 0 | 11µM | 19µM | 0
CCc1ccc(Nc2n[n+](-c3ccccc3)c(/C=C/c3ccccc3)s2)cc1 | 0 | 0 | - | - | 12µM | 0
CCc1nn(CC(=O)N2CCCCC2)c(=O)c2cc3sccc3n12 | - | - | 0 | - | 0 | -
Cc1cc(C)c2c(=O)n(CC(=O)N3CCC(Cc4ccccc4)CC3)sc2n1 | 0 | 0 | 0 | 0 | ? | 0
S=c1[nH]nc(-c2ccncc2)n1/N=C/C(Cl)=C\c1ccccc1 | 3.2µM | 3.5µM | 11µM | 0 | 0 | 0
COc1cccc(NC(=O)n2ncc3c(C)cccc32)c1 | 0.32µM | 0.089µM | - | - | 0.17µM | 1.6µM
CCCCC(=O)Nc1nnc(S(=O)(=O)N(CC)c2ccccc2)s1 | 0 | 0 | - | - | 0 | 0
Cc1ccccc1OCCn1c(=O)oc2ccccc21 | 0 | 0 | 0 | 0 | 0 | 0
CCOc1ccc(/C=C/C(=O)c2cccs2)cc1 | - | - | - | 14µM | - | -
